# Values joined by “and” are separate entries in the source; they are usually repeats but may differ in a detail not shown here. Equal values may be shown once. Records with an inconclusive call do not appear. More than one record can exist for a structure, and the calls need not agree. Active and inactive are the calls of the source. Rule for the calls, unless noted: active = hit-call score of the fitted dose curve at least 0.9, where 1 is the maximum; inactive = score below 0.9.
# Key:
# [1] = ATG_NFI_CIS: Attagene CIS-FACTORIAL HepG2 Assay for human Nuclear Factor I (NFI) (AID 2282989); details: HepG2 cis-regulatory reporter, NFI response element transcription; actives raise or lower the signal
# Method in brief: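 After transient transfection of HepG2 with cis-promoter reporter constructs and 24 h dosing, RNA is reverse-transcribed, amplified, 6-FAM end-labelled and HpaI-digested before capillary analysis. Bidirectional curve fitting against DMSO.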
# [2] = target: Myc proto-oncogene protein (Homo sapiens) (UniProt P01106); assay: ATG_Myc_CIS: Attagene CIS-FACTORIAL HepG2 Assay for human Myelocytomatosis (Myc) Proto-Oncogene Transcription Factor (AID 2282990); details: HepG2, Attagene cis-reporter transcription factor activity; actives raise or lower the signal
# Sequence of Myc proto-oncogene protein (Homo sapiens) (P01106 whole entry, looked up): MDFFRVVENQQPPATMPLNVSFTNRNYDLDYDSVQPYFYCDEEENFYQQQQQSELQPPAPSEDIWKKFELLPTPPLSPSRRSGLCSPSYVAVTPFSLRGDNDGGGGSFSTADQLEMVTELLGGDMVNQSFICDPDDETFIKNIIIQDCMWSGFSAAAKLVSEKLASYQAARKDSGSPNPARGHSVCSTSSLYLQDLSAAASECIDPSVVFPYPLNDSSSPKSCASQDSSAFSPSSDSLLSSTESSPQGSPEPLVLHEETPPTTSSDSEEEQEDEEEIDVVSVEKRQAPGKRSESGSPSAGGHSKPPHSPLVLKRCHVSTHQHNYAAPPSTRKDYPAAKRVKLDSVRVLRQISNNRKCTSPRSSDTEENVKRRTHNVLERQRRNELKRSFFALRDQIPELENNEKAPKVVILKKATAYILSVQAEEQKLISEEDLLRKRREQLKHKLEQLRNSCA
# Method in brief: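 Cells of the HepG2 human liver line bear multiple cis-driven reporter transcription units. Reporter mRNA after 24 h exposure is reverse-transcribed, amplified, labelled and resolved by capillary electrophoresis, with gain- or loss-of-signal fitting relative to DMSO.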
# [3] = ATG_NF_kB_CIS: Attagene CIS-FACTORIAL HepG2 Assay for human Nuclear Factor Kappa B (NF-kB) (AID 2282991); details: HepG2 Attagene cis-factorial NF-kB reporter mRNA; actives raise or lower the signal
# Method in brief: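 Endpoint from a 52-component multiplexed HepG2 reporter panel: cis-regulated transcription units transiently transfected, 24 h dosing, reporter mRNA quantified by RT-PCR and capillary electrophoresis, scored as increase or decrease against DMSO.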
# [4] = ATG_NRF2_ARE_CIS: Attagene CIS-FACTORIAL HepG2 Assay for human Nuclear Factor Erythroid 2 Related Factor 2 (NFR2) response to Antioxidant Response Elements (ARE) (AID 2282992); details: HepG2 Attagene ARE/NRF2 reporter, transcription factor activity; actives raise or lower the signal
# Method in brief: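 Multiplexed reporter mRNA profiling in HepG2 after a 24 h chemical exposure. Curves fitted in both directions relative to DMSO negative control.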
# [5] = ATG_Oct_MLP_CIS: Attagene CIS-FACTORIAL HepG2 Assay for human Octamer-Binding Transcription Factor (Oct) (AID 2282993); details: HepG2 Attagene cis-factorial Oct reporter, mRNA; actives raise or lower the signal
# Method in brief: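 Cells of the HepG2 line express promoter-controlled reporter sequences whose mRNA levels, after 24 h treatment, are measured by RT-PCR and capillary electrophoresis. Increases and decreases are scored relative to DMSO.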
# [6] = target: Cellular tumor antigen p53 (Homo sapiens) (UniProt P04637); assay: ATG_p53_CIS: Attagene CIS-FACTORIAL HepG2 Assay for human p53 Transcription Factor (AID 2282994); details: HepG2 p53 cis-element reporter, Attagene mRNA; actives raise or lower the signal
# Sequence of Cellular tumor antigen p53 (Homo sapiens) (P04637 whole entry, looked up): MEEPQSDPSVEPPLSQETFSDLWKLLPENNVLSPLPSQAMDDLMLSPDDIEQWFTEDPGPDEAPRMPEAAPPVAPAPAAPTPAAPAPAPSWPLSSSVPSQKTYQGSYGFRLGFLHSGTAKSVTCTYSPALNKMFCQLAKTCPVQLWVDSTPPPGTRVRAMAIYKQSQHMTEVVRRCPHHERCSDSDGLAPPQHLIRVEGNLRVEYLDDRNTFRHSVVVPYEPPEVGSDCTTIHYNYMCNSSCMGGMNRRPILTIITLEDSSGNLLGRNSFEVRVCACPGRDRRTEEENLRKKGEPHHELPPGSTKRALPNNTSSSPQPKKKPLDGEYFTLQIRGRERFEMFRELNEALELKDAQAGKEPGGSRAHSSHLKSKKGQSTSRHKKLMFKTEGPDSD
# Method in brief: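 Multiplexed reporter mRNA assay in human HepG2 liver cells; cis-regulated units report endogenous factor activity. Values come from bidirectional curve fitting against DMSO negative control after 24 h treatment.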
# [7] = BSK_3C_TissueFactor: BioMAP Diversity Plus: 3C Assay for Tissue Factor Biomarker Activity (AID 2282997); details: BioMAP 3C HUVEC, tissue factor biomarker readout; actives raise or lower the signal
# Method in brief: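 Dosing of human umbilical vein endothelial cells preceded a 24 h incubation. Tissue Factor was then read by ELISA, with increases and decreases both scored relative to DMSO controls.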
# [8] = BSK_3C_uPAR: BioMAP Diversity Plus: 3C Assay for Urokinase-type plasminogen activator receptor (uPAR) Biomarker Activity (AID 2282998); details: BioMAP 3C HUVEC, uPAR biomarker ELISA; actives raise or lower the signal
# Method in brief: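 Endothelial primary cells of human umbilical vein origin received test chemical; 24 h later uPAR was assayed by ELISA. Fitting was bidirectional, DMSO as negative control.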
# [9] = BSK_3C_VCAM1: BioMAP Diversity Plus: 3C Assay for Vascular cell adhesion molecule 1 (VCAM1) Biomarker Activity (AID 2282999); details: BioMAP 3C HUVEC, VCAM1 ELISA, cytokine-stimulated; actives raise or lower the signal
# Method in brief: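 Endothelial cells from human umbilical vein are treated with test chemical. At 24 h, VCAM-1 is measured by ELISA, and responses in either direction are fitted relative to DMSO.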
# [10] = BSK_4H_Eotaxin3: BioMAP Diversity Plus: 4H Assay for Eotaxin 3 Biomarker Activity (AID 2283000); details: primary human endothelial cells (HUVEC); actives raise or lower the signal;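 for outcome: CCL26 protein level quantified by ELISA in parallel with SRB cytotoxicity check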
# Method in brief: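 Human umbilical vein endothelial cells (BSK_4H system) dosed with test chemical; Eotaxin-3 (CCL26) measured by ELISA 24 h after dosing. Bidirectional curve fitting relative to DMSO negative control as baseline.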
# [11] = target: human Peroxisome Proliferator-activated Receptor alpha (PPARa), PPARA (gene 5465) (UniProt Q07869); assay: ATG_PPARa_TRANS: Attagene TRANS-FACTORIAL HepG2 Assay for human Peroxisome Proliferator-activated Receptor alpha (PPARa) (AID 2283001; active = hit-call score of the fitted dose curve at least 0.9, where 1 is the maximum;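 for AC50: potency for gain of reporter signal over DMSO so agonist or activator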)
# Sequence of human Peroxisome Proliferator-activated Receptor alpha (PPARa), PPARA (gene 5465) (Q07869 whole entry, looked up, the tested form may be a part): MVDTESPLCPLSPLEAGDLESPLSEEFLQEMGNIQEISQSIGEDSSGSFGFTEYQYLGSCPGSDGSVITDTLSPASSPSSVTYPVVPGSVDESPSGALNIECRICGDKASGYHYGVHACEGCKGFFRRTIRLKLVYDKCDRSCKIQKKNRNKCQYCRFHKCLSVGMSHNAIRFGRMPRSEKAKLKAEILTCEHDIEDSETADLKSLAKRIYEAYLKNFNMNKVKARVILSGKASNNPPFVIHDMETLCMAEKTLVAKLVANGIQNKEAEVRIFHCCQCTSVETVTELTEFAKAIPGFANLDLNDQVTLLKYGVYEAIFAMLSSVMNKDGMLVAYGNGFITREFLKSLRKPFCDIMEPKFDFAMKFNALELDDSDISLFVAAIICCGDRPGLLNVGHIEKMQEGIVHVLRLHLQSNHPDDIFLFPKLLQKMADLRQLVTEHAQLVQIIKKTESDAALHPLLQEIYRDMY
# Method in brief: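 Read-out is fluorescence of reporter cDNA fragments resolved by capillary electrophoresis after RT-PCR. Human HepG2 liver cells carried transfected PPARa-Gal4 chimera and GAL4-UAS reporter units, treated 24 h; activity scored as increase over DMSO.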
# [12] = target: human Peroxisome Proliferator-activated Receptor delta (PPARd), PPARD (gene 5467) (UniProt Q03181); assay: ATG_PPARd_TRANS: Attagene TRANS-FACTORIAL HepG2 Assay for human Peroxisome Proliferator-activated Receptor delta (PPARd) (AID 2283002; active = hit-call score of the fitted dose curve at least 0.9, where 1 is the maximum)
# Sequence of human Peroxisome Proliferator-activated Receptor delta (PPARd), PPARD (gene 5467) (Q03181 whole entry, looked up): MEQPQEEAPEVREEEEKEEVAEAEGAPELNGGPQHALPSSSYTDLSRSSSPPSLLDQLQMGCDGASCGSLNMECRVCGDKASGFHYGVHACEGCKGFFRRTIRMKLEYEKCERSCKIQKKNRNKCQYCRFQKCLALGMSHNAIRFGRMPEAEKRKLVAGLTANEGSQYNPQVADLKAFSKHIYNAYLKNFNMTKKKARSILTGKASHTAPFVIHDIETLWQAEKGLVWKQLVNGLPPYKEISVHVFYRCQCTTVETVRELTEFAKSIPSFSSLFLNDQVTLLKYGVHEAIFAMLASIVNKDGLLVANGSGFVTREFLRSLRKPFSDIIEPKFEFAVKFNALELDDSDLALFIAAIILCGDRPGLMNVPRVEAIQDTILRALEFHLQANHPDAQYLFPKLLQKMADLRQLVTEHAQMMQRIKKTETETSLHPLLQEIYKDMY
# Method in brief: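 Cell-based TRANS reporter: HepG2, transient MRTU transfection, 24 h exposure. Readout = reporter mRNA (RT-PCR/CE, 6-FAM). Gain-of-signal fit vs DMSO control.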
# [13] = read-out: Intercellular Adhesion Molecule 1 (ICAM1), ICAM1 (gene 3383); assay: BSK_3C_ICAM1: BioMAP Diversity Plus: 3C Assay for Intercellular Adhesion Molecule 1 (ICAM1) Biomarker Activity (AID 2283003); details: primary human endothelial cells (HUVEC); actives raise or lower the signal
# Method in brief: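 ICAM-1 levels measured by ELISA after HUVEC cultures in the 3C system had been dosed for 24 h. Gain or loss of signal relative to DMSO was fitted in both directions.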
# [14] = BSK_3C_Proliferation: Cell Proliferation Assessment in the BioMAP Diversity Plus: 3C Assay (AID 2283006); details: primary human endothelial cells (HUVEC);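 for AC50: potency may reflect either rise or fall in cell number versus DMSO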
# Method in brief: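 Read-out is total protein by SRB absorbance at 560 nm, taken as a proxy for relative cell number. Primary human umbilical vein endothelium cultured below confluence was dosed for 48 h, TCA-fixed and SRB-stained; curves were fitted bidirectionally versus DMSO.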
# [15] = target: Nuclear receptor subfamily 1 group I member 2 (Homo sapiens) (UniProt O75469); assay: ATG_PXR_TRANS: Attagene TRANS-FACTORIAL HepG2 Assay for human Pregnane X Receptor (PXR) (AID 2283008; active = hit-call score of the fitted dose curve at least 0.9, where 1 is the maximum)
# Sequence of Nuclear receptor subfamily 1 group I member 2 (Homo sapiens) (O75469 whole entry, looked up, the tested form may be a part): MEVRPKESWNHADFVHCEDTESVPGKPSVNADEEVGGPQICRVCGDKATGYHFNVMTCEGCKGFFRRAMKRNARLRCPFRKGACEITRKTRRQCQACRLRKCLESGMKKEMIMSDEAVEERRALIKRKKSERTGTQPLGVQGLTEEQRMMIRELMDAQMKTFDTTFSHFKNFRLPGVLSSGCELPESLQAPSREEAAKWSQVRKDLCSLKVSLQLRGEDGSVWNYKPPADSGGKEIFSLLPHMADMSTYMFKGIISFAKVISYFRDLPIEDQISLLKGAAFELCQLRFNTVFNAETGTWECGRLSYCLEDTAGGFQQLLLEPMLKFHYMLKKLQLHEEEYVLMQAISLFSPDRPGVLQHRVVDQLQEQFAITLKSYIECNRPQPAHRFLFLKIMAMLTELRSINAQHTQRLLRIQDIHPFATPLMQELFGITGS
# Method in brief: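 Measures mRNA induction of a GAL4-UAS-driven reporter in human HepG2 cells transiently expressing PXR fused to Gal4, following 24 h treatment. DMSO served as negative control and baseline.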
# [16] = target: human Retinoic Acid Receptor gamma (RARg), RARG (gene 5916) (UniProt P13631); assay: ATG_RARg_TRANS: Attagene TRANS-FACTORIAL HepG2 Assay for human Retinoic Acid Receptor gamma (RARg) (AID 2283009; active = hit-call score of the fitted dose curve at least 0.9, where 1 is the maximum)
# Sequence of human Retinoic Acid Receptor gamma (RARg), RARG (gene 5916) (P13631 whole entry, looked up): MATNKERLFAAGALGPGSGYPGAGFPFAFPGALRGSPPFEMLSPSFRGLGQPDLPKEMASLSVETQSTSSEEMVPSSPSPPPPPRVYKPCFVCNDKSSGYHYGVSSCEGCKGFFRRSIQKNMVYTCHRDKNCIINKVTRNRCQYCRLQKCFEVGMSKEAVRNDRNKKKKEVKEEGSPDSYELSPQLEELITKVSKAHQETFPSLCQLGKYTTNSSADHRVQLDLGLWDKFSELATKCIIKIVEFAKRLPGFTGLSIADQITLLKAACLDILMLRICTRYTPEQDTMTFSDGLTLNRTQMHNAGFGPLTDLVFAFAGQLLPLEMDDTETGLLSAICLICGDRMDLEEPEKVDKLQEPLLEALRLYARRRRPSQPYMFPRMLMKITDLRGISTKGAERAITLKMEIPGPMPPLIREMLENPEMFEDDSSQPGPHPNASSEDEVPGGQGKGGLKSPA
# Method in brief: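 Transient transfection of HepG2 with multi-reporter constructs, then 24 h chemical treatment. Total RNA isolated, reverse-transcribed, PCR-amplified, fluorescently labelled and resolved by capillary electrophoresis; activity scored as mRNA induction versus DMSO.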
# [17] = target: human Retinoic Acid Receptor beta (RARb), RARB (gene 5915) (UniProt P10826); assay: ATG_RARb_TRANS: Attagene TRANS-FACTORIAL HepG2 Assay for human Retinoic Acid Receptor beta (AID 2283004; active = hit-call score of the fitted dose curve at least 0.9, where 1 is the maximum)
# Sequence of human Retinoic Acid Receptor beta (RARb), RARB (gene 5915) (P10826 whole entry, looked up, the tested form may be a part): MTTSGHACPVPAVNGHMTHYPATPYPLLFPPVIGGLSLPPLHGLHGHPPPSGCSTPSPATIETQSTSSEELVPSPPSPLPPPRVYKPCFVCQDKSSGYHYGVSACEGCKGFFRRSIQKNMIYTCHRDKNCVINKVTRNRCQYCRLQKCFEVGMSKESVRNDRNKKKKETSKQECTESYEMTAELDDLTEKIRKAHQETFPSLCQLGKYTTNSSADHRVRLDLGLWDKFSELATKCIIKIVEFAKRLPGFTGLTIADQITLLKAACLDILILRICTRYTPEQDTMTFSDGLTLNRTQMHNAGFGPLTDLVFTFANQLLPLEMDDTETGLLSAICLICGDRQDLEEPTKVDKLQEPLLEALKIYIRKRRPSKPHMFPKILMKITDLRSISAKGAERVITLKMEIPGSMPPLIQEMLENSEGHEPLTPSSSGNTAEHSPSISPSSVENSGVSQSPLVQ
# Method in brief: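 Induction of reporter mRNA from a chimeric RARb-Gal4 construct was measured by RT-PCR, FAM labelling, HpaI digestion and capillary electrophoresis. Measurements followed 24 h compound treatment of transiently transfected human HepG2 liver cells, with DMSO as baseline.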
# [18] = target: Peroxisome proliferator-activated receptor gamma (Homo sapiens) (UniProt P37231); assay: ATG_PPARg_TRANS: Attagene TRANS-FACTORIAL HepG2 Assay for human Peroxisome Proliferator-activated Receptor-gamma (PPARg) (AID 2283007; active = hit-call score of the fitted dose curve at least 0.9, where 1 is the maximum)
# Sequence of Peroxisome proliferator-activated receptor gamma (Homo sapiens) (P37231 whole entry, looked up, the tested form may be a part): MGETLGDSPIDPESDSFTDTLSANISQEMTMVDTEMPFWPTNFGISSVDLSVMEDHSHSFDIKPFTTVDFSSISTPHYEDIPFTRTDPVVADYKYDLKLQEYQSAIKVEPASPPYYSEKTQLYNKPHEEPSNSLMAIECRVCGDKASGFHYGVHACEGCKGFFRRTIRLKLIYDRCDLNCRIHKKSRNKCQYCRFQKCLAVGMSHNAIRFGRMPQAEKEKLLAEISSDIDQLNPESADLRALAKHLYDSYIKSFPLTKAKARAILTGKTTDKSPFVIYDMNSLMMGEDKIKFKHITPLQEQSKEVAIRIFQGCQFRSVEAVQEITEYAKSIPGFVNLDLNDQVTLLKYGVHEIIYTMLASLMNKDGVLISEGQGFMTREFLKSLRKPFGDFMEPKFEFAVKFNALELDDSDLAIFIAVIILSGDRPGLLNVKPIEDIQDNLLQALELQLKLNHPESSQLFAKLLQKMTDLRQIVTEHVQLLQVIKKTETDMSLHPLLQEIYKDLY
# Method in brief: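 Endpoint reflects upward reporter mRNA change versus DMSO controls. Setup: transiently transfected HepG2, GAL4-UAS reporters driven by chimeric NR-Gal4, 24 h incubation, RT-PCR with capillary electrophoresis read-out.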
# [19] = target: human RAR-related Orphan Receptor beta (RORb), RORB (gene 6096) (UniProt Q92753); assay: ATG_RORb_TRANS: Attagene TRANS-FACTORIAL HepG2 Assay for human RAR-related Orphan Receptor beta (RORb) (AID 2283010; active = hit-call score of the fitted dose curve at least 0.9, where 1 is the maximum)
# Sequence of human RAR-related Orphan Receptor beta (RORb), RORB (gene 6096) (Q92753 whole entry, looked up, the tested form may be a part): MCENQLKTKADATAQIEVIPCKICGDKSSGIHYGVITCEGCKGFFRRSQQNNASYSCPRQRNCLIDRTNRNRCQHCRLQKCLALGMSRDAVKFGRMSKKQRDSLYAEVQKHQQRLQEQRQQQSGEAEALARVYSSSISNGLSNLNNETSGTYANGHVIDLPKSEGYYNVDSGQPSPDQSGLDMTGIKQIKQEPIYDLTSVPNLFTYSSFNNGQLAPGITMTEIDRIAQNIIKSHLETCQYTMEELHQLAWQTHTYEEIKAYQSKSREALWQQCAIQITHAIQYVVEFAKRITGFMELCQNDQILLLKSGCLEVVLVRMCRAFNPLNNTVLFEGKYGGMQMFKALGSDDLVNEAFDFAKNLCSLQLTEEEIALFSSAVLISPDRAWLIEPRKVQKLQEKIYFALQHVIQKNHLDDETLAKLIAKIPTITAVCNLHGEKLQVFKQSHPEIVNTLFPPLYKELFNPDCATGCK
# Method in brief: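 Readout is reporter-gene mRNA induction, detected as fluorescence after RT-PCR and capillary electrophoresis, fitted for gain of signal against DMSO controls. Transiently transfected HepG2 liver cells carrying GAL4-UAS reporter constructs were treated for 24 hours.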
# [20] = target: Retinoic acid receptor alpha (Homo sapiens) (UniProt P10276); assay: ATG_RARa_TRANS: Attagene TRANS-FACTORIAL HepG2 Assay for human Retinoic Acid Receptor alpha (RARa) (AID 2283005; active = hit-call score of the fitted dose curve at least 0.9, where 1 is the maximum)
# Sequence of Retinoic acid receptor alpha (Homo sapiens) (P10276 whole entry, looked up, the tested form may be a part): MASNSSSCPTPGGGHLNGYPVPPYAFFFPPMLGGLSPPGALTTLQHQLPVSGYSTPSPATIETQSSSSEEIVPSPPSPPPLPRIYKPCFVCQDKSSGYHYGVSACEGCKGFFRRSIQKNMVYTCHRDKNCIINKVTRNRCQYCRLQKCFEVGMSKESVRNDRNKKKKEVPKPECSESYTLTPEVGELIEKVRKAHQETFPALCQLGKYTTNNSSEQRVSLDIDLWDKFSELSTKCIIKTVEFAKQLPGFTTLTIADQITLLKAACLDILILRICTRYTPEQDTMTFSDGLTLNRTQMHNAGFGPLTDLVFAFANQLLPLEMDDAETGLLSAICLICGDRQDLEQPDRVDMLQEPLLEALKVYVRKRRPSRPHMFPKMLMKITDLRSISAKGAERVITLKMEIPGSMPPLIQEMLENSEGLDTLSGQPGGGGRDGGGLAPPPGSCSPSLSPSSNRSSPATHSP
# Method in brief: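 Reporter transcripts, measured by RT-PCR with fluorescent labeling and capillary electrophoresis after 24 h dosing, reflect activity of an exogenous human RARa–GAL4 fusion in transiently transfected HepG2. Fitted for increase relative to DMSO.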
smiles,measurement,setting,value
CCOC(=O)CN[C@@H](C(=O)N1CC[C@H]1C(=O)NCc1ccc(/C(N)=N/O)cc1)C1CCCCC1,outcome,[1],inactive
same,outcome,[2],inactive
same,outcome,[3],inactive
same,outcome,[4],inactive
same,outcome,[5],inactive
same,outcome,[6],inactive
same,outcome,[7],inactive
same,outcome,[8],inactive
same,outcome,[9],inactive
same,outcome,[10],inactive
same,outcome,[11],inactive
same,outcome,[12],inactive
same,outcome,[13],inactive
same,outcome,[14],inactive
same,outcome,[15],inactive
same,outcome,[16],inactive
Cc1ccc(N=Nc2c(O)ccc3ccccc23)c(C)c1,outcome,[1],inactive
same,outcome,[2],inactive
same,outcome,[3],inactive
same,AC50,[4],1.86 µM (active)
same,outcome,[5],inactive
same,outcome,[6],inactive
same,AC50,[7],1.97 µM (active)
same,outcome,[8],inactive
same,outcome,[9],inactive
same,AC50,[10],3.39 µM (active)
same,outcome,[11],inactive
same,outcome,[12],inactive
same,outcome,[13],inactive
same,outcome,[17],inactive
same,AC50,[14],15 µM (active)
same,AC50,[18],6.99 µM (active)
same,AC50,[15],3.36 µM (active)
same,outcome,[16],inactive
same,outcome,[19],inactive
Oc1cc2ccccc2cc1O,outcome,[1],inactive
same,outcome,[2],inactive
same,outcome,[3],inactive
same,AC50,[4],100 µM (active)
same,outcome,[5],inactive
same,outcome,[6],inactive
same,outcome,[7],inactive
same,outcome,[8],inactive
same,outcome,[9],inactive
same,outcome,[10],inactive
same,AC50,[11],42.8 µM (active)
same,outcome,[12],inactive
same,outcome,[13],inactive
same,outcome,[17],inactive
same,outcome,[20],inactive
same,outcome,[14],inactive
same,outcome,[18],inactive
same,outcome,[15],inactive
same,outcome,[16],inactive
same,outcome,[19],inactive
O=S(=O)(O)C(F)(F)C(F)(F)C(F)(F)C(F)(F)C(F)(F)C(F)(F)C(F)(F)C(F)(F)C(F)(F)C(F)(F)F,outcome,[1],inactive
same,outcome,[2],inactive
same,AC50,[3],14.6 µM (active) and 9.12 µM (active)
same,AC50,[4],47.3 µM (active) and 25.4 µM (active)
same,outcome,[5],inactive
same,outcome,[6],inactive
same,outcome,[7],inactive
same,AC50,[8],24.6 µM (active) and 13.3 µM (active)
same,outcome,[9],inactive
same,AC50,[10],5.83 µM (active)
same,outcome,[10],inactive
same,outcome,[11],inactive
same,outcome,[12],inactive
same,outcome,[13],inactive
same,outcome,[17],inactive
same,outcome,[20],inactive
same,AC50,[14],13.3 µM (active)
same,outcome,[18],inactive
same,outcome,[15],inactive
same,outcome,[16],inactive
same,outcome,[19],inactive
O=P(O)(O)CCC(F)(F)C(F)(F)C(F)(F)C(F)(F)C(F)(F)C(F)(F)C(F)(F)C(F)(F)F,outcome,[1],inactive
same,outcome,[2],inactive
same,outcome,[3],inactive
same,outcome,[4],inactive
same,outcome,[5],inactive
same,outcome,[6],inactive
same,outcome,[7],inactive
same,outcome,[8],inactive
same,outcome,[9],inactive
same,AC50,[10],41.5 µM (active) and 28.8 µM (active)
same,outcome,[11],inactive
same,outcome,[12],inactive
same,outcome,[13],inactive
same,outcome,[17],inactive
same,outcome,[20],inactive
same,AC50,[14],30 µM (active) and 30.1 µM (active)
same,outcome,[18],inactive
same,outcome,[19],inactive
CC(C)C=O,outcome,[1],inactive
same,outcome,[2],inactive
same,outcome,[3],inactive
same,AC50,[4],64.6 µM (active)
same,outcome,[4],inactive
same,outcome,[5],inactive
same,outcome,[6],inactive
same,outcome,[11],inactive
same,outcome,[12],inactive
same,outcome,[17],inactive
same,outcome,[20],inactive
same,outcome,[18],inactive
same,outcome,[15],inactive
same,outcome,[16],inactive
same,outcome,[19],inactive

# Source: PubChem BioAssay (EPA / NIEHS)
